Screening data (PubChem)
LASV entry inh = inhibitors of Lassa virus binding or cell entry; Potency, µM (doses to about 37.9 µM), without a hit: top-dose activity change, negative = inhibition, actives largely listed as inhibitors; 300,000 compounds, 1.2% hits; Lassa virus pseudotype entry inhibition, cell reporter; calls by dose curve; tested in HEK293 cells; further: potency means the concentration at half of the fitted maximal effect; on the % scale 0 is the no-effect control and ±100 the full control effect; nearly all actives have a fitted effect of over 50% in size
HCV inhibitor = HCV inhibition; Huh7.5.1 HCVcc-Cre infection, luciferase reporter, 44 h; Potency, µM (top dose mostly 41.8 µM), inactives show top-dose activity change, negative = inhibition, most hits filed as inhibitors; AID 651820; 340,000 compounds, 3.4% hits; active means well fitted inhibition curve with a large enough effect; inconclusive means small, poorly fitted or top-dose-only effect, or another doubt; inactive means no such curve, though single readings can be large or run the other way; further: potency means the concentration at half of the fitted maximal effect; on the % scale 0 is the no-effect control and ±100 the full control effect
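Reporter virus HCVcc-Cre (~0.5 moi) infects cells exposed to compound; seeding density 1,000 cells/well with 4 h settling beforehand. Luminescence, 15 sec read, taken 44 h post-infection following a 15 min RT substrate incubation.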
Cycloheximide cs = counter-screen for Shiga toxin inhibitors: cycloheximide protein synthesis inhibition | cell reporter, cycloheximide protein synthesis inhibition counterscreen | 300,000 compounds, 12% hits | AID 2314 | max response, %; in the data active means max response mostly above about 13%, no sharp cut-off; inactive means mostly below about 14%; further: read at 38.3 µM for the half of the compounds with a filed dose; 0% is about no effect
MARV entry inh = inhibitors of Marburg virus binding or cell entry; Potency, µM (top dose mostly 37.8 µM), without a hit: top-dose activity change, negative = inhibition, usual class: inhibitors; 300,000 compounds, 1.8% hits; AID 540276; Marburg virus pseudotyped entry inhibition, cell reporter; calls by dose curve; tested in HEK293 cells; further: potency means the concentration at half of the fitted maximal effect; on the % scale 0 is the no-effect control and ±100 the full control effect
FMDV antiviral = foot and mouth disease virus antiviral activity; FMDV antiviral cell-based qHTS; Potency, µM (doses to about 57.9 µM), for inactives: at the highest dose activity change, negative = inhibition, usual class: inhibitors; 410,000 compounds, 1.2% hits; AID 1159524; calls by dose curve; tested in HEK293T cells; further: read-out not given here; potency means the concentration at half of the fitted maximal effect; on the % scale 0 is the no-effect control and ±100 the full control effect; nearly all actives have a fitted effect of over 45% in size
Shiga toxin inh = inhibitors of Shiga toxin in Vero cells | Vero cells, Shiga toxin protein synthesis inhibition reporter | inhibition, % at 38.7 µM | 290,000 compounds, 9.2% hits | AID 2315; in the data active means inhibition mostly above about 28%, no sharp cut-off; inactive means mostly below about 43%; further: 0% is about no effect
* = called active by the depositor; [ ] = dose if it differs, or a comment. A selection: hits, their analogues and other compounds. The true share with any hit is near 13%.

What do the screens show for `Cc1ccc2[nH]c(=O)c(CN(CCO)C(=O)N(C)C)cc2c1`?
LASV entry inh: -7%; HCV inhibitor: 24%; MARV entry inh: 0%; FMDV antiviral: 7%

What do the screens show for `CC(=O)c1ccc(NC(=O)c2ccc3c(=O)n4c(nc3c2)CCCCC4)cc1`?
HCV inhibitor: inconclusive; Cycloheximide cs: 7; FMDV antiviral: inconclusive; Shiga toxin inh: 16

Results for Cn1c(=O)c2nc(SCC(=O)Nc3ccc(OC(F)(F)F)cc3)n(C)c2n(C)c1=O ?
LASV entry inh: -1%[46.1 µM]; FMDV antiviral: -21%

Results for CCCOc1ccc(/C(O)=C2/C(=O)C(=O)N(CCCn3ccnc3)C2c2cccs2)cc1 (stereo unspecified) ?
HCV inhibitor: 6%; Cycloheximide cs: 16*; MARV entry inh: 2%; FMDV antiviral: -4%; Shiga toxin inh: 13

What do the screens show for `COc1ccc(CCNC(=O)C2CC3Cn4c(nc5ccccc54)C3N2C)cc1` (stereo unspecified)?
HCV inhibitor: inconclusive; Cycloheximide cs: -4; FMDV antiviral: -9%; Shiga toxin inh: -2

How did COc1cc(NC(=O)c2ccc(F)cc2)c(OC)cc1Cl do in these assays?
LASV entry inh: -9%; HCV inhibitor: inconclusive; Cycloheximide cs: 8; MARV entry inh: 0%; FMDV antiviral: 87%; Shiga toxin inh: 12

What do the screens show for `Cc1ccc(NC(=O)CNC(=O)c2ccco2)cc1Cl`?
LASV entry inh: inconclusive; HCV inhibitor: 5%; Cycloheximide cs: 22*; MARV entry inh: 19%; FMDV antiviral: 45%; Shiga toxin inh: 36

How did Cc1cc(C)n2nc(CNS(=O)(=O)c3ccc(Cl)cc3)nc2n1 do in these assays?
LASV entry inh: 1%[46.1 µM]; MARV entry inh: 6%[46.1 µM]; FMDV antiviral: -9%

What do the screens show for `CCOc1ccc(-c2cc(C(=O)NCc3ccccc3)c3c(-c4ccc(CC)cc4)[nH]nc3n2)cc1`?
LASV entry inh: 19%[46.1 µM]; FMDV antiviral: -27%

How did CCCC(O)(c1ccc(Cl)cc1)C(CN1CCOCC1)c1ccc(Cl)cc1 (stereo unspecified) do in these assays?
LASV entry inh: -16%[46.1 µM]; HCV inhibitor: 14%; Cycloheximide cs: -8; MARV entry inh: 7.9µM*; FMDV antiviral: inconclusive; Shiga toxin inh: -8

Results for COc1ccc(N2C(=O)CC(NNC(=O)c3ccc(Br)s3)C2=O)cc1 (stereo unspecified) ?
LASV entry inh: 14%; HCV inhibitor: 9%; Cycloheximide cs: 1; MARV entry inh: -7%[46.1 µM]; FMDV antiviral: -2%; Shiga toxin inh: 8

What do the screens show for `COc1ccc(CCC(=O)Nc2cc3c4c(c2)CC(=O)N4CCC3)cc1`?
LASV entry inh: -5%[46.1 µM]; HCV inhibitor: inconclusive; MARV entry inh: -5%; FMDV antiviral: -11%

What do the screens show for `O=C(c1cc2ccccc2oc1=O)N(Cc1ccco1)C1CCS(=O)(=O)C1` (stereo unspecified)?
LASV entry inh: 29%; HCV inhibitor: 19%; Cycloheximide cs: 29*; MARV entry inh: 9%; FMDV antiviral: 59%; Shiga toxin inh: 35

Results for COC(=O)c1cc(NC(=O)c2cccc(C(F)(F)F)c2)c(=O)oc1C ?
LASV entry inh: 7%; HCV inhibitor: -8%; Cycloheximide cs: -3; MARV entry inh: 0%[46.1 µM]; FMDV antiviral: 4%; Shiga toxin inh: -4

What do the screens show for `CCOC(=O)COc1ccc2c(=O)cc(-c3ccccc3)oc2c1`?
HCV inhibitor: -5%; Cycloheximide cs: 9; FMDV antiviral: 3%; Shiga toxin inh: 19

How did Cc1c(-c2cc(C(=O)O)on2)cnn1C do in these assays?
LASV entry inh: 6%[46.1 µM]; HCV inhibitor: 23%; Cycloheximide cs: -6; MARV entry inh: 4%[46.1 µM]; FMDV antiviral: -6%; Shiga toxin inh: 31

What do the screens show for `Cc1ccc2nc(-c3ccc(NC(=O)COC(=O)c4ccc(=O)[nH]c4)cc3)sc2c1`?
LASV entry inh: inconclusive; HCV inhibitor: 1%; Cycloheximide cs: 65*; MARV entry inh: inconclusive; FMDV antiviral: -35%; Shiga toxin inh: 61*

Results for O=C(OCC(=O)N1CCOCC1)c1ccc(Cl)cc1[N+](=O)[O-] ?
LASV entry inh: inconclusive; HCV inhibitor: 16%; Cycloheximide cs: 24*; MARV entry inh: 4%[46.1 µM]; FMDV antiviral: 12%; Shiga toxin inh: 47*

How did C=CCC[C@H](Cc1ccc(F)cc1)C(=O)OC[C@@H](NC(=O)[C@@H](CC=C)CC(=O)N(CCO)Cc1ccccc1)C(C)(C)C do in these assays?
HCV inhibitor: 3.2µM*; FMDV antiviral: inconclusive

What do the screens show for `O=C(Nc1ccc(F)cc1F)c1cc2nc(-c3ccco3)cc(C(F)(F)Cl)n2n1`?
LASV entry inh: -14%[46.1 µM]; FMDV antiviral: -11%

What do the screens show for `Cn1c(=O)c2c(nc(NCc3ccco3)n2CCc2ccccc2)n(C)c1=O`?
LASV entry inh: -17%; HCV inhibitor: inconclusive; Cycloheximide cs: -8; MARV entry inh: inconclusive; FMDV antiviral: 20µM*; Shiga toxin inh: 1

What do the screens show for `CN(C1(C)CCS(=O)(=O)C1)S(=O)(=O)c1ccc(F)cc1` (stereo unspecified)?
HCV inhibitor: 16%; Cycloheximide cs: -1; FMDV antiviral: 0%; Shiga toxin inh: -5

How did CC(C)(C)NC(=O)NC(=O)COc1ccccc1C#N do in these assays?
LASV entry inh: -16%; HCV inhibitor: -2%; Cycloheximide cs: 66*; MARV entry inh: inconclusive; FMDV antiviral: 30%; Shiga toxin inh: active

How did Cc1csc(Nc2ccccc2)[n+]1C do in these assays?
LASV entry inh: 2%; HCV inhibitor: 7%; Cycloheximide cs: 36*; MARV entry inh: -8%[46.1 µM]; FMDV antiviral: 49%; Shiga toxin inh: 67

How did COc1ccc(Oc2nc(C)nc3c2oc2ccccc23)cc1 do in these assays?
LASV entry inh: inconclusive; HCV inhibitor: 8.9µM*; Cycloheximide cs: 3; MARV entry inh: inconclusive; FMDV antiviral: inconclusive; Shiga toxin inh: 33

What do the screens show for `O=C(OCC1OC(OC(=O)c2cc(O)c(O)c(OC(=O)c3cc(O)c(O)c(O)c3)c2)[C@@H](OC(=O)c2cc(O)c(O)c(OC(=O)c3cc(O)c(O)c(O)c3)c2)C(OC(=O)c2cc(O)c(O)c(OC(=O)c3cc(O)c(O)c(O)c3)c2)C1OC(=O)c1cc(O)c(O)c(OC(=O)c2cc(O)c(O)c(O)c2)c1)c1cc(O)c(O)c(OC(=O)c2cc(O)c(O)c(O)c2)c1` (stereo partly specified)?
LASV entry inh: 11µM*; MARV entry inh: 0.35µM*

How did O=C(CSc1nc2c(sc3ccccc32)c(=O)n1CCCN1CCOCC1)NC1CCCC1 do in these assays?
LASV entry inh: -3%; HCV inhibitor: 11%; Cycloheximide cs: 1; MARV entry inh: 8.2µM*; FMDV antiviral: 27%; Shiga toxin inh: -9

Results for COCCNCCCOc1ccc(Cl)cc1Br ?
HCV inhibitor: -1%; Cycloheximide cs: -2; FMDV antiviral: -18%; Shiga toxin inh: -4

How did CC(C)C[C@H]1CN([C@@H](CC(C)C)CN2CCC[C@H]2CN2C(=O)C(=O)NC[C@@H]2Cc2ccccc2)C(=O)C(=O)N1CCc1ccccc1 do in these assays?
FMDV antiviral: -9%

How did CSc1ccccc1C(=O)NCc1ccc(C)cc1 do in these assays?
LASV entry inh: inconclusive; HCV inhibitor: 24%; Cycloheximide cs: 11; MARV entry inh: -1%[46.1 µM]; FMDV antiviral: 0%; Shiga toxin inh: 25

How did CN(C(=S)Nc1ccccc1)c1ccccc1 do in these assays?
LASV entry inh: 1%; HCV inhibitor: -1%; Cycloheximide cs: -3; MARV entry inh: inconclusive; FMDV antiviral: -17%; Shiga toxin inh: -8

How did Cc1nc(Nc2ccccc2O)c2oc3ccccc3c2n1 do in these assays?
HCV inhibitor: 5%; Cycloheximide cs: -4; FMDV antiviral: -10%; Shiga toxin inh: -6
